{"source": "ChEMBL document CHEMBL1961873", "about": "“Compounds: GSK PKIS; Assays: Nanosyn kinase panel” (2012);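 further: reported figure is the mean inhibition of DDR2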", "data": [{"biological_target": "T1, Discoidin domain-containing receptor 2 (Homo sapiens) (UniProt Q16832)", "T1 sequence (whole entry)": "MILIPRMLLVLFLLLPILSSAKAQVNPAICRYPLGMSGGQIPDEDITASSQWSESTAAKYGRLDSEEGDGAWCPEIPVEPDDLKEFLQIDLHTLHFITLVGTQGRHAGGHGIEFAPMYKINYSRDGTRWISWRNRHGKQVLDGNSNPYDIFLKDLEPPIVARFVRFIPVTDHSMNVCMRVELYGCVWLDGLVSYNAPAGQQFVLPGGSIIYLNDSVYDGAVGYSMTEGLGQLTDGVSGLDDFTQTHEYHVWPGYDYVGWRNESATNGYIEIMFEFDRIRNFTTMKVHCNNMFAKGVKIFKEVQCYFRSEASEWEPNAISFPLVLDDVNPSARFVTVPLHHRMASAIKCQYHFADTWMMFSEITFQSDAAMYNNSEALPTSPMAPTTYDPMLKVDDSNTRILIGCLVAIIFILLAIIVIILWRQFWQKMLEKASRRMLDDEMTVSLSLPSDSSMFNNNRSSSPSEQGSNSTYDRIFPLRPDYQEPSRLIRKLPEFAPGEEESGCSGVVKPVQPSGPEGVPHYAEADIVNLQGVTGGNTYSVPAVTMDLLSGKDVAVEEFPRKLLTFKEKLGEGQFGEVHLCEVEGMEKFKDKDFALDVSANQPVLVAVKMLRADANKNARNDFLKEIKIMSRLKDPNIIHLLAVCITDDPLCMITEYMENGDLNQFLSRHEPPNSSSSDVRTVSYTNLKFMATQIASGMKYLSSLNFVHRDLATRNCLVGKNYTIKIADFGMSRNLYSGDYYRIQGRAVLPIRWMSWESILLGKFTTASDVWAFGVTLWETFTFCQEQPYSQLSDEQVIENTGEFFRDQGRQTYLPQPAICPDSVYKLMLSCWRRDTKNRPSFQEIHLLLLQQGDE", "conditions": "at 1 µM", "units": {"inhibition": "%"}, "values": [{"smiles": "O=C(Nc1n[nH]c2cc(-c3ccc(F)cc3)ccc12)C1CC1", "inhibition": 1.71}, {"smiles": "CNC(=O)c1cccc(C#Cc2cncnc2Nc2ccc(OCc3cccc(F)c3)c(Cl)c2)c1", "inhibition": 4.52}, {"smiles": "COc1cccc(-c2c[nH]c3c(N/N=C/c4ccncc4)ncnc23)c1", "inhibition": 14.8}, {"smiles": "CCn1c(-c2nonc2N)nc2cnc(Oc3cccc(NC(=O)c4ccc(N(C)C)cc4)c3)cc21", "inhibition": 1.45}, {"smiles": "COc1ccc(-c2cc3c(N)ncnc3o2)cc1", "inhibition": 0.02}, {"smiles": "c1ccc(-c2nc3n(c2-c2ccc4c(c2)OCO4)CCC3)nc1", "inhibition": 0.78}, {"smiles": "FC(F)(F)c1cccc(-c2nn3ncccc3c2-c2ccnc(Nc3ccc4c(c3)OCCO4)n2)c1", "inhibition": 16.5}, {"smiles": "CC(C)COC(=O)c1ccc2c(c1)/C(=C/Nc1ccc(S(N)(=O)=O)cc1)C(=O)N2", "inhibition": 2.05}, {"smiles": "COc1ccc(-c2nn3ncccc3c2-c2ccnc(Nc3ccc4c(c3)OCCO4)n2)cc1", "inhibition": 79.8}, {"smiles": "CN1CCC(n2cnc(-c3ccc(F)cc3)c2-c2ccnc(N)n2)CC1", "inhibition": 1.6}, {"smiles": "N#Cc1c(NC(=O)c2ccc(F)cc2)sc2c1CCCC2", "inhibition": -0.2}, {"smiles": "COC(=O)Nc1nc2ccc(S(=O)(=O)c3ccc(NC(=O)Nc4cc(C(F)(F)F)ccc4F)cc3)cc2[nH]1", "inhibition": 62.7}, {"smiles": "NS(=O)(=O)c1ccc(N/N=C2\\C(=O)Nc3ccc4ncccc4c32)cc1", "inhibition": 6.09}, {"smiles": "[O-][S+]1CCN(Cc2ccc(-c3ccc4ncnc(Nc5ccc(OCc6cccc(F)c6)c(Cl)c5)c4c3)o2)CC1", "inhibition": 2.37}, {"smiles": "Cc1cccc2c1NC(=O)/C2=N\\Nc1ccc(S(N)(=O)=O)cc1", "inhibition": 1.81}, {"smiles": "CS(=O)(=O)CCNCc1ccc(-c2ccc3ncnc(Nc4ccc(OCc5ccccc5)c(C(F)(F)F)c4)c3c2)o1", "inhibition": 1.84}]}]}
